This excerpt belongs to a sample that is enriched for hits.
Cycloheximide cs: affects cycloheximide protein synthesis inhibition readout, counter-screen | cell reporter, cycloheximide protein synthesis inhibition counterscreen | max response, % | 12% of 300,000 active | AID 2314; in the data active = max response mostly above about 13%, no sharp cut-off; inactive = mostly below about 14%; note: read at 38.3 µM for the half of the compounds with a filed dose
Shiga toxin inh: inhibitors of Shiga toxin in Vero cells | Vero cells, Shiga toxin protein synthesis inhibition reporter | inhibition, % at 38.7 µM | 9.2% of 290,000 active; in the data active = inhibition mostly above about 28%, no sharp cut-off; inactive = mostly below about 43%
Lassa entry inh: blocks Lassa virus binding to or entry into cells. 1.2% of 300,000 active. Potency, µM (titrated, usually from 37.9 µM), actives largely listed as inhibitors. AID 540256. Lassa virus pseudotype entry inhibition, cell reporter; calls by dose curve; tested in HEK293 cells; note: nearly all actives have a fitted effect of over 50% in size
AMA1-RON2 inh: disrupts binding of P. falciparum AMA1 to RON2 | Potency, µM (highest dose often 58.2 µM), usual class: inhibitors | AID 720542 | AlphaScreen AMA1-biotinylated RON2 peptide binding | 0.2% of 360,000 active; active = well fitted inhibition curve with a large enough effect; inconclusive = small, poorly fitted or top-dose-only effect; inactive = no such curve, though single readings can be large or run the other way; note: nearly all actives have a fitted effect of over 45% in size
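AMA1 (3D7) with his tag at 25 nM final met compounds first, then biotinylated RON2 peptide at 25 nM; detection used donor plus acceptor beads, 10 µg/mL apiece, read by AlphaScreen after 30 min at room temperature.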
MARV entry inh: blocks Marburg virus binding to or entry into cells | Marburg virus pseudotyped entry inhibition, cell reporter | AID 540276 | Potency, µM (titrated, usually from 37.8 µM), most hits filed as inhibitors | 1.8% of 300,000 active; calls by dose curve; tested in HEK293 cells
Of the large screens only hits and unclear results are named; the others gave an inactive call.

COc1ccc(-c2nc3ccccc3s2)cc1	Cycloheximide cs 16 (no result: Lassa entry inh, MARV entry inh)
C/C(=C\C(=O)c1ccc(Br)cc1)NCc1ccccc1	Cycloheximide cs 19
O=C(Nc1cccn(Cc2c(Cl)cccc2Cl)c1=O)c1c(Cl)cccc1Cl	Lassa entry inh inconclusive, MARV entry inh inconclusive
CCC(C)c1ccccc1N1CC(C(=O)N2CCN(S(=O)(=O)c3cccc([N+](=O)[O-])c3)CC2)CC1=O (centres undefined)	none (no result: Cycloheximide cs, Shiga toxin inh)
COc1ccc(CNC(=O)C2COc3ccccc3O2)c(OC)c1 (centres undefined)	Cycloheximide cs 31, Shiga toxin inh 103 (no result: Lassa entry inh, MARV entry inh)
S=C(N/N=C/c1cccc2ccccc12)Nc1cccc(Cl)c1	Lassa entry inh inconclusive, MARV entry inh inconclusive
CCN(C[C@H]1N[C@@](Cc2ccccc2)(C(=O)OC)[C@H]2C(=O)N(Cc3ccccc3)C(=O)[C@@H]12)C(=O)Nc1ccc(Cl)cc1	none (no result: Cycloheximide cs, Shiga toxin inh, Lassa entry inh, MARV entry inh)
CCC(=O)NC1=C(C#N)C2(CCCC2)Cc2ccccc21	none
NNC(=O)c1cc(Br)cs1	Shiga toxin inh 33
O=C(Nc1ccc(NC(=O)C2CC2)nc1)c1cccs1	Cycloheximide cs 30, Shiga toxin inh 60
O=C(Nc1ccc2oc(-c3ccc4ccccc4c3)nc2c1)c1ccc(Cl)c(Cl)c1	none (no result: Cycloheximide cs, Shiga toxin inh, AMA1-RON2 inh, MARV entry inh)
Cc1ccc(-c2nc(=S)c3c(n2Cc2ccco2)CC(C)(C)OC3)cc1	MARV entry inh 13µM
CCCCOc1ccc(Cn2c(=O)sc3ccccc32)cc1OC	none (no result: Cycloheximide cs, Shiga toxin inh, AMA1-RON2 inh)
CCOc1ccc(-c2nc(-c3ccncc3)no2)cc1OCC	Cycloheximide cs 17, Shiga toxin inh 40
COCCN(CC(=O)Nc1cccc(C)c1C)C(=O)CN1C(=O)NC2(CCCCC2)C1=O	none (no result: Cycloheximide cs, Shiga toxin inh, Lassa entry inh, MARV entry inh)
CN=c1c([N+](=O)[O-])nn(-c2ccc3c(c2)OCCO3)n1O	Cycloheximide cs 32, Shiga toxin inh 61 (no result: Lassa entry inh, MARV entry inh)
CC1=C(C(=O)OCC2CCCO2)C(c2ccccc2)NC(=O)N1 (centres undefined)	Lassa entry inh inconclusive, MARV entry inh inconclusive
C/C(=N\NC(=O)c1ccccc1OCCOc1ccccc1)c1ccccc1F	Lassa entry inh inconclusive, MARV entry inh 11µM (no result: Cycloheximide cs, Shiga toxin inh)
Cc1cc(=O)c2cc(C(=O)Nc3ccc(F)cc3)ccc2[nH]1	none (no result: Cycloheximide cs, Shiga toxin inh, AMA1-RON2 inh)
Cc1oc(-c2cccc(Cl)c2)nc1CN1CCC(C(=O)NC(C)C)CC1	Lassa entry inh inconclusive (no result: Cycloheximide cs, Shiga toxin inh, AMA1-RON2 inh)
CCc1noc2nc(C)n(CC(=O)O)c(=O)c12	none (no result: Cycloheximide cs, Shiga toxin inh, AMA1-RON2 inh)
C=CCOc1cccc(C2/C(=C(\O)c3ccc(F)cc3)C(=O)C(=O)N2CCN(C)C)c1 (centres undefined)	none
COc1ccc(C(=O)Nc2ccc(C)cn2)c(OC)c1	Lassa entry inh 0.65µM, MARV entry inh 1µM
N#Cc1nc(-c2ccc(F)cc2)oc1NCc1ccccc1	none (no result: Lassa entry inh, MARV entry inh)
O=C(Nc1ccc(-c2cn3ccccc3n2)cc1)c1ccco1	Cycloheximide cs 58, Shiga toxin inh 68, Lassa entry inh inconclusive, MARV entry inh inconclusive
Cc1cccc(-n2c(CNC(=O)c3ccc(S(=O)(=O)N4CCCCC4)cc3)n[nH]c2=S)c1	none
O=C(Nc1ccccn1)c1ccc(C(=O)Nc2ccccn2)cc1	none (no result: Lassa entry inh, MARV entry inh)
CCc1nccn1CCC(=O)N1CCCC(N2CCN(c3ccccc3C)CC2)C1 (centres undefined)	none
CN(CC(=O)Nc1ccccc1Cl)C(=O)CSc1nnc(-c2ccco2)o1	none
O=C(c1ccc(CSc2ccc(Cl)cc2)cc1)N1CCCC1	Shiga toxin inh 61 (no result: Lassa entry inh, MARV entry inh)
CCc1cc(C(=O)NC(C)c2ccccc2)no1 (centres undefined)	none (no result: Cycloheximide cs, Shiga toxin inh, AMA1-RON2 inh)
N#Cc1ccccc1CSc1ccc(-c2nc3ccccc3[nH]2)cn1	Cycloheximide cs 47, Shiga toxin inh 79, MARV entry inh inconclusive
O=C(OC1CCc2ccccc2C1=O)c1ccccc1O (centres undefined)	Cycloheximide cs 41, Shiga toxin inh 90, MARV entry inh inconclusive
Cc1ccc(S(=O)(=O)NC(=O)COc2ccc([N+](=O)[O-])cc2)cc1	MARV entry inh inconclusive
CCn1ccc(C(=O)N2CCOCC2)n1	none
CCC(C)NC(=O)CSc1ccc(Cl)cc1 (centres undefined)	Cycloheximide cs 18, Shiga toxin inh active, AMA1-RON2 inh inconclusive
COc1ccccc1N(C(C)=O)C1=C(Cl)C(=O)c2ccccc2C1=O	AMA1-RON2 inh 13µM (no result: Cycloheximide cs, Shiga toxin inh, Lassa entry inh, MARV entry inh)
O=C(C[n+]1cccc(CNC(=O)c2ccc(OC(F)F)cc2)c1)Nc1ccc(SC(F)F)cc1	MARV entry inh inconclusive
O=c1c2ccccc2nc(SCc2nc3ccccc3s2)n1CCCO	Cycloheximide cs 46, Shiga toxin inh 137, Lassa entry inh inconclusive, MARV entry inh inconclusive
C=CS(=O)(=O)c1ccc(Oc2ccc(S(=O)(=O)C=C)cc2)cc1	Lassa entry inh 6.5µM, MARV entry inh inconclusive
N#Cc1nc(Cc2cccc3ccccc23)oc1NCc1ccco1	none
CCN(CC)c1ccc(NC(=S)NCC2CCCO2)cc1 (centres undefined)	Cycloheximide cs 28, Shiga toxin inh 101, AMA1-RON2 inh inconclusive, MARV entry inh inconclusive
COc1ccc(NC(=O)NCc2cccnc2)cc1OC	none
CCOc1ccc(NC(=O)CC2SC(=O)N(c3ccccc3)C2=O)cc1 (centres undefined)	Cycloheximide cs 21, Shiga toxin inh 44
CCOc1ccc(N/C=C\C(=O)c2ccc3c(c2)OCO3)cc1	none (no result: Cycloheximide cs, Shiga toxin inh)
O=S1(=O)N[C@H](Cc2ccccc2)COc2cc(N3CCC[C@@H]3CO)ccc21	none (no result: Cycloheximide cs, Shiga toxin inh, Lassa entry inh, MARV entry inh)
COc1cc(/C=N/NC(=O)CCN2CCCCC2)ccc1O	none
CCN(CC)CCN(C)C(=O)c1[nH]c(C(F)(F)F)nc1-c1ccccc1	none (no result: Cycloheximide cs, Shiga toxin inh, Lassa entry inh, MARV entry inh)
CCOC(=O)N1C(=O)[C@](CC)(c2ccccc2)N1C(=O)OCC	Cycloheximide cs 19 (no result: Lassa entry inh, MARV entry inh)
O=C(Nc1ccc(N2CCOCC2)c(Cl)c1)c1cc(F)c(F)cc1Cl	Cycloheximide cs 19, AMA1-RON2 inh inconclusive
Cc1cccc(Nc2n[nH]c(C)c2[N+](=O)[O-])c1	Cycloheximide cs 63, Shiga toxin inh 107, Lassa entry inh inconclusive, MARV entry inh 13µM
O=C(O/N=C1\CCCc2ccccc21)C1CC1	none
Cc1cccc(NC(=O)CSc2nnc(NC(=O)c3ccco3)s2)c1	Shiga toxin inh 43.0
CCCS(=O)(=O)c1c(S(=O)(=O)CCC)c2cc(C(C)(C)C)ccn2c1C(=O)c1ccc(OC)c(OC)c1	MARV entry inh inconclusive (no result: Cycloheximide cs, Shiga toxin inh, AMA1-RON2 inh)
CCC(C)c1ccccc1NC(=O)COC(=O)c1ccc2[nH]c3c(c2c1)CCCC3 (centres undefined)	Lassa entry inh inconclusive, MARV entry inh 2.2µM
O=C1CCC/C1=C/Nc1cccc(F)c1	Cycloheximide cs 16, Shiga toxin inh 53
Cc1ccc(S(=O)(=O)NC(=O)NC(C)Cc2ccccc2)cc1 (centres undefined)	Cycloheximide cs 20, Lassa entry inh inconclusive

Screening results deposited in PubChem by National Center for Advancing Translational Sciences (NCATS).
